# E coli growth-1: E. coli V3065 growth inhibition, primary screen, counter-screen for AddAB inhibitor project, absorbance, OD600 | 18 h | inhibition, % at 11.9 µM | 330,000 compounds, 0.27% hits | AID 449728, 2010;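 active means inhibition above the campaign's mean inhibition across all tested compounds plus 3 SD, cut at about 9.9% in these data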;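 further: uninfected addAB+ strain grown without phage in ampicillin broth; 0% = DMSO wells and 100% = ciprofloxacin 0.95 µg/ml wells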
# phage Ecoli inh: growth loss of phage-infected E. coli, primary screen, RecBCD inhibitor project, absorbance, with phage, HTS | inhibition, % at 11.9 µM | 360,000 compounds, 0.26% hits | AID 651602, 2012; in the data active means inhibition above about 11%
# E coli growth-2: E. coli growth inhibition, primary screen, OD600 | Escherichia coli growth, 23 h; active compounds read low | OD600 absorbance (concentration not given with the values) | 330,000 compounds, 0.21% hits;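 active means OD600 absorbance below the run mean of sample wells minus 3.6 SD, in any replicate, cut at about 0.56 in these data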
# Tat export inh: E. coli Tat export inhibitors, primary screen, MC4100, TorA-mCherry reporter, fluorescence, single point; AID 488895, 2010; inhibition, % at 10 µM; 340,000 compounds, 0.036% hits;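 active means mean replicate inhibition at least 50% and at least half of replicates individually reaching 50%; inconclusive means only one of the two criteria met; inactive means neither criterion met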;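 further: exported cargo escapes ClpAP degradation while cytoplasmic cargo is degraded and loses fluorescence; 0% = median of neutral control wells and 100% = median of NaSCN control wells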
# AddAB inh: growth inhibition of E. coli expressing H. pylori AddAB, primary screen, AddAB inhibitor project, absorbance | inhibition, % at 11.9 µM | 330,000 compounds, 0.29% hits | AID 435030, 2010; in the data active means inhibition above about 12%;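 further: 0% = vehicle wells of infected cells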
# AI-2 QS mod: Vibrio harveyi AI-2 quorum sensing modulators, primary screen, JMH597 strain, luminescence/OD600 ratio; Vibrio harveyi JMH597 AI-2 luminescence/OD600 ratio, 9 h; active compounds read low; strain lacks LuxN and CqsS sensors; 0 = neutral-control median; activity change, % at 7.5 µM; 300,000 compounds, 0.4% hits; in the data active means activity change below about -75%, passing the limit was not always enough; inconclusive means no clear call, values can overlap the other calls;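 further: luminescence divided by OD600 gain over 9 h not by final OD600 alone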
# AddAB confirm: growth loss of phage-infected E. coli expressing H. pylori AddAB, confirmation, AddAB inhibitor project, absorbance, E. coli V3065, T4 phage, triplicate; shares compounds with AddAB inh; OD; T4 phage with gene 2 nonsense mutations; inhibition, % at 11.9 µM; 880 compounds, 64% hits; AID 488942, 2010;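 active means mean inhibition above a set limit taken from the earlier primary screen, cut at about 13% in these data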;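 further: higher means less bacterial growth since AddAB block lets phage replicate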
# RecBCD counter: growth loss of RecBCD+ E. coli with mutant T4 phage, counter-screen for AddAB inhibitor project, absorbance, V66 E. coli. shares compounds with AddAB inh. OD growth. inhibition, % at 11.9 µM. 880 compounds, 73% hits;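 active means mean inhibition above the mean of solvent-only control wells plus 3 SD, cut at about 4% in these data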;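 further: optical density read after an 18 h incubation at 37 °C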
# bact viab count: bacterial viability inhibition counter-screen, confirmation, counter-screen for AddAB inhibitor project, absorbance; shares compounds with AddAB inh; inhibition, % at 11.9 µM; absorbance (AddAB counterscreen); 880 compounds, 35% hits; in the data active means inhibition above about 25%
# Active calls of the source: *; ? = inconclusive; . = not tested or not shown. Compounds with a hit are over-represented: about 0.79% of the library has one in this group of screens.
SMILES,E coli growth-1,phage Ecoli inh,E coli growth-2,Tat export inh,AddAB inh,AI-2 QS mod,AddAB confirm,RecBCD counter,bact viab count
CCN(CC)CCCNC(=O)c1cn(CC)c2cc(N3CCN(C(=O)c4ccco4)CC3)c(F)cc2c1=O,97.9*,1.1,0.0645*,19.9,97.4*,18.3,100.2*,88.0*,101.2*
CCCCCC(O)CCCC(=O)O (configuration not stated),.,0.2,.,-8.9,.,.,.,.,.
Cc1nn(C)c(C(=O)NN=Cc2ccc(C(F)(F)F)cc2)c1[N+](=O)[O-],.,.,0.707,.,.,.,.,.,.
CCN1CCN(C(=O)C2CCN(c3nnc(-n4c(C)ccc4C)s3)CC2)CC1,2.1,1.2,0.73,7.8,130.9*,6.1,5.4,0.6,-0.5
CC1(C2CC2)NC(=O)N(CC(=O)Nc2ccc(SC(F)F)cc2)C1=O (configuration not stated),-1.1,3.9,0.691,2.5,-0.2,.,.,.,.
O=[N+]([O-])c1ccc(NC(c2ccccc2)c2ccc3cccnc3c2O)cc1 (configuration not stated),.,7.0,0.742,3.2,.,.,.,.,.
COc1ccc(Cl)cc1C(=O)CSc1nc(N)cc(N)n1,97.3*,2.9,0.667,2.6,98.4*,36.3,-0.7,-0.8,-3.3
O=C(NN=Cc1ccc(-c2ccc([N+](=O)[O-])cc2)o1)C(O)c1ccccc1 (configuration not stated),.,.,0.713,.,.,.,.,.,.
CCOC(=O)c1cn(-c2ccc(F)c(F)c2F)c2c(F)c(F)c(F)cc2c1=O,-1.2,-1.1,0.688,4.0,2.6,6.3,.,.,.
CC(C)(C)C1C=C(C(=O)NCc2ccccc2)OC(OCCCCO)C1 (configuration not stated),.,.,0.668,.,.,.,.,.,.
O=C1c2cccc3c([N+](=O)[O-])ccc(c23)C(=O)N1O,50.3*,43.9*,.,81.3*,35.0*,?,86.4*,74.5*,81.2*
Cc1ccccc1NC(=O)c1ccc([N+](=O)[O-])o1,11.1*,9.6,0.65,-9.4,24.2*,?,30.8*,6.7*,12.2
O=C(Nc1nc(-c2cccs2)cs1)c1ccc([N+](=O)[O-])o1,6.5,10.1,0.515*,-19.3,13.0*,.,84.9*,7.5*,13.0
COc1ccc(NC(=O)C=Cc2ccc(Br)o2)cn1,.,.,0.686,.,.,.,.,.,.
CCC(=O)N1CCN(c2ccc(NC(=O)c3ccc([N+](=O)[O-])o3)cc2Cl)CC1,.,5.8,0.65,-2.5,.,26.8,.,.,.
COc1ccc([N+](=O)[O-])cc1NC(=O)C(C)OC(=O)C1CCCC1 (configuration not stated),1.1,-0.1,0.655,-1.6,0.1,28.6,.,.,.
COC(=O)c1cc(C(=O)OCC(=O)N(C)C2CCS(=O)(=O)C2)cc([N+](=O)[O-])c1 (configuration not stated),12.5*,0.9,0.704,0.5,21.7*,22.4,-2.2,-0.7,-2.2
CC(=O)Nc1cccc(C(=O)NCCc2ccco2)c1,11.6*,7.7,0.661,-22.3,12.5*,36.2,7.2,10.4*,8.5
CCOc1ccc2oc(C(=O)O)c(C)c2c1,1.6,2.3,0.712,-7.6,1.5,55.3,.,.,.
O=C(Nc1ccc(N2CCOCC2)cc1)c1ccc([N+](=O)[O-])o1,13.1*,8.3,0.612,-2.8,15.5*,32.4,68.7*,8.5*,20.4
COC(=O)C1=C(C)N=c2sc(=C3C(=O)Nc4ccccc43)c(=O)n2C1c1ccccc1 (configuration not stated),.,.,0.76,.,.,.,.,.,.
CN1CCN(c2ccccc2NC(=O)c2ccc([N+](=O)[O-])o2)CC1,25.5*,.,0.562,-6.3,26.5*,49.1,101.3*,11.5*,37.6*
COc1ccc([N+](=O)[O-])cc1NC(=O)C(C)OC(=O)C1CCC1 (configuration not stated),94.7*,-0.4,0.616,-10.8,97.8*,2.2,-3.1,-1.6,-4.9
CC(NC(=O)c1nc[nH]c1C(=O)NC(CCCCNC(=O)OC(C)(C)C)C(=O)OC(C)(C)C)c1ccccc1 (configuration not stated),.,.,0.667,.,.,.,.,.,.
CCn1nnc(NC(=O)c2ccc([N+](=O)[O-])o2)n1,10.8*,7.4,0.561,-11.1,18.8*,?,61.3*,6.5*,11.6
SMILES,E coli growth-1,phage Ecoli inh,E coli growth-2,Tat export inh,AddAB inh,AI-2 QS mod,AddAB confirm,RecBCD counter,bact viab count
CCCc1cc(C(=O)Nc2cc(C)on2)no1,95.6*,2.4,0.63,2.8,99.7*,13.2,0.8,3.0,2.7
CCCCCNC(=O)c1cn(CC)c2cc(N3CCN(C)CC3)c(F)cc2c1=O,90.0*,6.7,0.047*,3.9,92.3*,128.1,100.5*,12.2*,95.9*
Cc1ccc(OCC(=O)c2c[nH]c3ccccc23)c([N+](=O)[O-])n1,20.2*,7.1,0.64,7.1,23.1*,-37.9,46.2*,6.8*,42.3*
O=[N+]([O-])c1ccc(/C=N/n2cnc3ccccc32)s1,9.4,7.0,.,-24.5,15.4*,-13.9,97.7*,5.9*,20.0
Cc1cccnc1NC(=O)c1ccc([N+](=O)[O-])o1,24.4*,12.2*,0.585,-4.5,92.1*,4.6,90.8*,11.7*,24.5
Cc1ccn2c(NC3CCCC3)c(-c3ccccn3)nc2c1,-2.9,3.5,0.61,-12.3,0.4,-7.8,.,.,.
O=C(CSc1ccsc1[N+](=O)[O-])NCc1ccco1,21.3*,7.5,0.681,-8.0,30.1*,4.1,51.8*,5.0*,25.7*
COc1ccc(C=NNc2nc(N3CCCC3)nc(N3CCCC3)n2)c(OC)c1OC,.,.,0.669,.,.,.,.,.,.
CN(C)[C@@H]1C(=O)C(C(=O)NCN2CCCC2)=C(O)[C@@]2(O)C(=O)C3=C(O)c4c(O)cccc4[C@@](C)(O)C3CC12 (some centres not stated),.,.,.,.,.,4.4,.,.,.
CC(=O)N1CCc2c(sc(NC(=O)c3ccc([N+](=O)[O-])o3)c2C#N)C1,.,7.8,0.67,2.8,.,4.9,.,.,.
CCC(=O)NC(c1cccs1)c1cc(Cl)c2ccccc2c1O (configuration not stated),1.1,2.0,0.695,0.7,3.5,.,.,.,.
Fc1cccc(CSc2nc3ccncc3[nH]2)c1,0.8,3.1,0.654,-3.9,1.4,-24.7,.,.,.
O=[N+]([O-])c1ccc(N/N=C/c2ccc[nH]2)cc1,6.1,5.9,.,0.7,12.3*,.,12.8*,2.4,5.5
O=C(Nc1nnc(-c2ccco2)o1)c1cccc(Cl)c1,-0.5,-4.3,0.693,-6.4,14.9*,-133.5*,0.3,-2.2,-3.6
CCOC(=O)C(CCC[N+](C)(CC)CC)=NO,.,.,0.668,.,.,.,.,.,.
O=C(CSc1nc2ccccc2[nH]1)Nc1ccc2c(c1)CCC2,7.3,5.0,0.613,-16.8,17.5*,11.5,2.6,5.2*,3.4
